# Results as given in PubChem BioAssay (NCATS).
# Where “and” joins values, the source holds several entries; their conditions need not be identical. Identical values can stand only once. Inconclusive results are not listed. A call without a number means that no potency is given here. Calls of active or inactive are those of the source. Unless noted, calls come from the whole dose curve; as a rule, active = well fitted curve in the direction sought with a large enough effect; inconclusive = small, poorly fitted or top-dose-only effect, or another doubt; inactive = no such curve, though single readings can be large; an effect the other way counts as inactive or inconclusive.
# Experiments:
# [1] = target: Cellular tumor antigen p53 (Homo sapiens) (UniProt P04637); assay: Primary qHTS for small molecule compounds that upregulate eGFP-tagged delta133p53alpha (in N-terminal) cells. (AID 2060322); conditions: NCI-H358 eGFP-delta133p53alpha fluorescence, 24 h; activation: stronger effect = higher value;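 note: cells pre-induced with doxycycline then dosed without doxycycline; series mostly up to about 56 µM; nearly all actives have a fitted effect of over 75% in size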
# Sequence of Cellular tumor antigen p53 (Homo sapiens) (P04637 whole entry, looked up): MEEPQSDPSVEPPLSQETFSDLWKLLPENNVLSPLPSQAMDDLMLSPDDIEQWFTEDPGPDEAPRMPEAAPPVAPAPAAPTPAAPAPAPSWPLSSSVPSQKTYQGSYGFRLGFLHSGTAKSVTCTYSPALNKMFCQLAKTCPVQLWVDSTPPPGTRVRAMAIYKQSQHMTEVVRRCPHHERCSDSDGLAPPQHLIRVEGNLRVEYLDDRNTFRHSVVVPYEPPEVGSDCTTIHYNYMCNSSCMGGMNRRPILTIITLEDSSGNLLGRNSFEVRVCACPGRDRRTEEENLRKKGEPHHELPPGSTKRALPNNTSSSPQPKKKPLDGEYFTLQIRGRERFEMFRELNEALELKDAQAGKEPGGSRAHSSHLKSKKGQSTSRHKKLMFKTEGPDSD
# Method in brief: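 NCI-H358 cells pre-induced 24 h with 10 ng/ml doxycycline for eGFP-delta133p53alpha, plated dox-free and exposed 24 h at 37C to titrated compounds. Fixed, Hoechst-stained; gated GFP peak intensity by laser scanning cytometry, normalized to DMSO (0%) and 57.5 uM 5-azacytidine (100%).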
# [2] = target: Cellular tumor antigen p53 (Homo sapiens) (UniProt P04637); assay: Primary qHTS for small molecule compounds that upregulate eGFP-tagged delta133p53alpha (in C-terminal) cells. (AID 2060324); note: potency is the fitted concentration of half-maximal effect
# Method in brief: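 Read-out: gated-cell GFP peak intensity (laser scanning cytometer), plate-normalized with DMSO as 0% activity, after 24 h compound exposure at 37C. Cells were C-terminal eGFP-tagged delta133p53alpha NCI-H358, doxycycline-induced (100 ng/ml, 24 h) before plating.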
# [3] = target: Aldehyde dehydrogenase, mitochondrial (Homo sapiens) (UniProt P05091); assay: qHTS for Inhibitors of the Aldehyde Dehydrogenase Family (ALDH2) Validation screens (AID 2061302; active = well fitted inhibition curve with a large enough effect; title and protocol of this record describe different tests; note: potency is the fitted concentration of half-maximal effect)
# [4] = target: Retinaldehyde dehydrogenase 3 (Homo sapiens) (UniProt P47895); assay: qHTS for Inhibitors of the Aldehyde Dehydrogenase Family (ALDH1A3) Validation screen (AID 2061312); note: nearly all actives have a fitted effect of over 45% in size
# [5] = BET inhibitor-based combinations targeting novel dependencies in MECOM-rearranged (r) AML: SET-2 cell line (AID 2202231); conditions: SET-2 AML cells viability, CellTiter-Glo luminescence, 48 h; viability: stronger effect = lower value, concentration not given here; note: nearly all actives have a fitted effect of over 35% in size; note: potency is the fitted concentration of half-maximal effect
# Method in brief: (§1)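 Each compound was tested at eleven concentrations on cells seeded at 500/well. After two days' incubation, ATP-based luminescence reported viability; responses relative to DMSO and blank wells yielded AUC and cell-line-centred Z-AUC.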
# [6] = BET inhibitor-based combinations targeting novel dependencies in MECOM-rearranged (r) AML: MV-4-11 cell line (AID 2202233); note: nearly all actives have a fitted effect of over 45% in size; note: potency is the fitted concentration of half-maximal effect
# Method in brief: (§2)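 First, 500 cells per well were seeded; next, drugs were pinned as 11-point doses; then plates sat 48 hr in the incubator; finally CellTiter-Glo was added and luminescence read, with AUC and Z-AUC computed.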
# [7] = BET inhibitor-based combinations targeting novel dependencies in MECOM-rearranged (r) AML: HNT-34 cell line (AID 2202234); note: nearly all actives have a fitted effect of over 35% in size; note: potency is the fitted concentration of half-maximal effect
# Method in brief: as §2
# [8] = BET inhibitor-based combinations targeting novel dependencies in MECOM-rearranged (r) AML: AML-191 cell line (AID 2202236; note: nearly all actives have a fitted effect of over 35% in size; note: potency is the fitted concentration of half-maximal effect)
# Method in brief: as §1
# [9] = BET inhibitor-based combinations targeting novel dependencies in MECOM-rearranged (r) AML: UCSD-AML1 cell line (AID 2202235); note: nearly all actives have a fitted effect of over 40% in size; note: potency is the fitted concentration of half-maximal effect
# Method in brief: as §2
# [10] = BET inhibitor-based combinations targeting novel dependencies in MECOM-rearranged (r) AML: AML-194 cell line (AID 2202237; note: nearly all actives have a fitted effect of over 40% in size; note: potency is the fitted concentration of half-maximal effect)
# Method in brief: as §1
# [11] = BET inhibitor-based combinations targeting novel dependencies in MECOM-rearranged (r) AML: OCI-AML3 cell line (AID 2202232); conditions: Potency: OCI-AML3 viability; note: nearly all actives have a fitted effect of over 35% in size; note: potency is the fitted concentration of half-maximal effect
# Method in brief: as §1
SMILES,activation [1],Potency [2],Potency [3],Potency [4],Potency [5],Potency [6],Potency [7],Potency [8],viability [5],Potency [9],Potency [10],Potency [11]
O=c1c(-c2ccc(O)cc2)coc2cc(O)cc(O)c12,-2.22% (inactive) and -24.3% (inactive) and -49.4% (inactive),inactive,inactive,inactive,42.8 µM (active),34 µM (active),21.5 µM (active),42.8 µM (active),–,–,–,–
Cc1ccc(N(CC2=NCCN2)c2cccc(O)c2)cc1,-15.3% (inactive) and 15.9% (inactive),inactive,inactive,inactive,–,26.3 µM (active),–,–,97.5% (inactive),23.5 µM (active),–,–
CC(C)Cc1ccc(C(C)C(=O)O)cc1 (stereo unspecified),17.5% (inactive) and 9.01% (inactive),inactive,inactive,inactive,–,inactive,–,inactive,111% (inactive),inactive,inactive,–
NC12CC3CC(CC(C3)C1)C2,1.69% (inactive) and 3.9% (inactive),inactive,inactive,inactive,–,inactive,inactive,inactive,106% (inactive),inactive,inactive,–
NCCCCNCCCN,-3.21% (inactive) and -16.4% (inactive),inactive,inactive,inactive,18.6 µM (active),10.5 µM (active),23.5 µM (active),–,–,–,–,–
Cc1cc(C)c(/C=C2\C(=O)Nc3ccccc32)[nH]1,-35.1% (inactive),30.1 µM (active),inactive,inactive,–,0.742 µM (active),–,11.8 µM (active),96.4% (inactive),inactive,inactive,–
CC/C(=C(\c1ccccc1)c1ccc(OCCN(C)C)cc1)c1ccccc1,-17.6% (inactive) and -12.3% (inactive) and -27% (inactive),inactive,inactive,inactive,12.1 µM (active),15.2 µM (active),15.2 µM (active),–,–,–,–,–
CN1CCC(=C2c3ccccc3CC(=O)c3sccc32)CC1,59.8% (inactive) and 8.47% (inactive) and -42.7% (inactive),inactive,inactive,inactive,–,–,–,inactive,112% (inactive),–,inactive,18.6 µM (active)
CNC[C@H](O)c1cccc(O)c1,-9.21% (inactive) and 8.41% (inactive) and -4.95% (inactive),inactive,inactive,inactive,–,–,inactive,–,112% (inactive),inactive,inactive,inactive
CN[C@H](CC(C)C)C(=O)N[C@H]1C(=O)N[C@@H](CC(N)=O)C(=O)N[C@H]2C(=O)N[C@H]3C(=O)N[C@H](C(=O)N[C@H](C(=O)O)c4cc(O)cc(O)c4-c4cc3ccc4O)[C@H](O)c3ccc(c(Cl)c3)Oc3cc2cc(c3O[C@@H]2O[C@H](CO)[C@@H](O)[C@H](O)[C@H]2O[C@H]2C[C@](C)(N)[C@H](O)[C@H](C)O2)Oc2ccc(cc2Cl)[C@H]1O,-2.02% (inactive),inactive,inactive,inactive,–,inactive,inactive,inactive,117% (inactive),inactive,inactive,–
Cn1cnc([N+](=O)[O-])c1Sc1ncnc2nc[nH]c12,-10% (inactive),inactive,inactive,inactive,1.66 µM (active),–,–,–,–,inactive,0.468 µM (active),–
CCOC(=O)C1=C(O)C(=O)N(Cc2ccccc2)C1,-27.1% (inactive),inactive,inactive,inactive,–,–,inactive,inactive,93.1% (inactive),inactive,inactive,inactive
Oc1ccc2ccccc2c1SSc1c(O)ccc2ccccc12,-0.0951% (inactive),inactive,14.1 µM (active),inactive,–,16.6 µM (active),18.6 µM (active),20.9 µM (active),–,23.5 µM (active),20.9 µM (active),6.61 µM (active)
NC(N)=NC(=O)c1nc(Cl)c(N)nc1N,11.3% (inactive) and -28.8% (inactive) and -10.6% (inactive),inactive,inactive,inactive,–,13.5 µM (active),–,–,–,30.3 µM (active),–,9.59 µM (active)
NC(=O)c1ncn([C@@H]2O[C@H](CO)[C@@H](O)[C@H]2O)n1,6.69% (inactive) and -41.3% (inactive),inactive,inactive,inactive,20.9 µM (active),23.5 µM (active),16.6 µM (active),–,–,18.6 µM (active),–,–
CCN1CCCC1CNC(=O)c1cc(S(=O)(=O)CC)c(N)cc1OC (stereo unspecified),-0.505% (inactive) and -9.21% (inactive) and -28.2% (inactive),inactive,inactive,inactive,–,inactive,inactive,inactive,122% (inactive),inactive,inactive,–
NS(=O)(=O)c1cc2c(cc1Cl)NCNS2(=O)=O,-8.47% (inactive) and 26.3% (inactive) and -35.3% (inactive),inactive,inactive,inactive,–,–,inactive,inactive,107% (inactive),inactive,inactive,inactive
